Measurements: PubChem BioAssay (NCI)
This is part of a sample that, as a whole, favours compounds with a hit. Of some 83,000 tested, about 20% had one in any assay.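 Values shown are percent growth following 48 h exposure of cells in 96-well plates to a single concentration of compound; below 10 was considered active.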 Active and inactive are the calls of the source.

Experiments:
Test in all cases: NCI-60 one-dose screen, 48 h (100 = growth as untreated, 0 = no growth, -100 = all killed)
Conditions in all cases: 10 µM unless noted
HCT-15 colon = test system: HCT-15 colon
HT29 colon = test system: HT29 colon
SNB-75 CNS = test system: SNB-75 CNS
SNB-19 CNS = test system: SNB-19 CNS
U251 CNS = test system: U251 CNS
PC-3 prostate = test system: PC-3 prostate
SK-MEL-5 melanoma = test system: SK-MEL-5 melanoma
UACC-62 melanoma = test system: UACC-62 melanoma
LOX IMVI melanoma = test system: LOX IMVI melanoma
SK-MEL-28 melanoma = test system: SK-MEL-28 melanoma

Measured: growth

C=CCSc1nnc(NC(=O)CCl)s1
inactive: HCT-15 colon 89.7% | HT29 colon 110% | SNB-75 CNS 103% | SNB-19 CNS 89.8% | U251 CNS 92% | PC-3 prostate 103% | SK-MEL-5 melanoma 88% | UACC-62 melanoma 88.8% | SK-MEL-28 melanoma 99%
active: LOX IMVI melanoma 7.79%

Cc1nc2sc(C(=O)Nc3cccc4ccccc34)c(N)c2cc1C(O)c1ccccc1 (stereo not given)
inactive: HCT-15 colon 13.1% | HT29 colon 10.5% | SNB-75 CNS 68.8% | SNB-19 CNS 26.2% | PC-3 prostate 14.8% | UACC-62 melanoma 17.8% | LOX IMVI melanoma 21.4% | SK-MEL-28 melanoma 54.3%
active: U251 CNS 1.5% | SK-MEL-5 melanoma -53.1%

N#CC1=C(N)Oc2c(ccc3ccccc23)C1c1ccccc1 (stereo not given)
active: HCT-15 colon 8.12% | HT29 colon -2.07% | U251 CNS 9.37% | PC-3 prostate 6.19% | SK-MEL-5 melanoma 4.54% | LOX IMVI melanoma 7.97%
inactive: SNB-75 CNS 35.6% | SNB-19 CNS 26.6% | UACC-62 melanoma 26.9% | SK-MEL-28 melanoma 49.4%

NC(Cc1ccc(O)c([N+](=O)[O-])c1)C(=O)O (stereo not given)
inactive: HCT-15 colon 98.5% | HT29 colon 99.1% | SNB-75 CNS 97.2% | SNB-19 CNS 105% | U251 CNS 97.2% | PC-3 prostate 90.5% | SK-MEL-5 melanoma 105% | UACC-62 melanoma 103% | LOX IMVI melanoma 94.3% | SK-MEL-28 melanoma 99.9%

CCOC(=O)c1cc(C)n(-c2ccc(C(=O)O)cc2)c1C
inactive: HCT-15 colon 24.8% | HT29 colon 37.8% | SNB-75 CNS 130% | SNB-19 CNS 94.5% | U251 CNS 96.3% | PC-3 prostate 83.3% | SK-MEL-5 melanoma 92% | UACC-62 melanoma 86.7% | LOX IMVI melanoma 80.2% | SK-MEL-28 melanoma 127%

Ic1ccc(OCCCCn2ccnc2)cc1
inactive: HCT-15 colon 74.5% | HT29 colon 27.5% | SNB-75 CNS 64.5% | SNB-19 CNS 65.2% | U251 CNS 67.8% | PC-3 prostate 48.6% | SK-MEL-5 melanoma 79.6% | UACC-62 melanoma 40.6% | LOX IMVI melanoma 80.3% | SK-MEL-28 melanoma 55.9%

O=C(/C=C/c1ccco1)Nc1ncc(Cc2cccc(C(F)(F)F)c2)s1
inactive: HCT-15 colon 10.9% | SNB-19 CNS 34.3% | PC-3 prostate 17% | SK-MEL-5 melanoma 12.5% | SK-MEL-28 melanoma 46.4%
active: HT29 colon 3.46% | SNB-75 CNS -1.69% | U251 CNS 5.08% | UACC-62 melanoma 5.19% | LOX IMVI melanoma 5.43%

CN(/C(N)=N/N=C/c1c2ccccc2cc2ccccc12)C1CCCCC1
inactive: HCT-15 colon 25.5% | HT29 colon 17.9% | SNB-75 CNS 57.2% | SNB-19 CNS 71.5% | U251 CNS 48.3% | PC-3 prostate 36.7% | SK-MEL-5 melanoma 12.1% | UACC-62 melanoma 47.6% | LOX IMVI melanoma 31.3% | SK-MEL-28 melanoma 48.8%

O=C(NCCCl)Nc1ncccc1OCc1ccccc1
inactive: HCT-15 colon 95% | HT29 colon 94.5% | SNB-75 CNS 103% | SNB-19 CNS 103% | U251 CNS 110% | PC-3 prostate 99% | SK-MEL-5 melanoma 95.9% | UACC-62 melanoma 92.5% | LOX IMVI melanoma 102% | SK-MEL-28 melanoma 108%

Oc1c(Br)cc(Br)c2ccc(Cn3cc(-c4ccc(C(F)(F)F)cc4)nn3)nc12
inactive: HCT-15 colon 25.2% | HT29 colon 59% | SNB-75 CNS 77.2% | SNB-19 CNS 94% | U251 CNS 102% | PC-3 prostate 77.6% | SK-MEL-5 melanoma 98.2% | UACC-62 melanoma 67.8% | LOX IMVI melanoma 11.5% | SK-MEL-28 melanoma 48.1%

COC(=O)c1c(C)nc(C)c2c1C(=O)C(Br)=C(NCc1ccccc1)C2=O
inactive: HCT-15 colon 11.6% | SNB-75 CNS 100% | SNB-19 CNS 41.7% | U251 CNS 20.1% | PC-3 prostate 16.1% | SK-MEL-28 melanoma 56.4%
active: HT29 colon 6.01% | SK-MEL-5 melanoma -96.5% | UACC-62 melanoma -10.8% | LOX IMVI melanoma 6.45%

[O-]/[N+](=C\c1ccc(-n2cc(Cc3ccccc3Cc3cn(-c4ccc(/C=[N+](/[O-])c5ccccc5)cc4)nn3)nn2)cc1)c1ccccc1
inactive: HCT-15 colon 98.8% | HT29 colon 101% | SNB-75 CNS 91.9% | SNB-19 CNS 96.7% | U251 CNS 107% | PC-3 prostate 103% | SK-MEL-5 melanoma 105% | UACC-62 melanoma 94.7% | LOX IMVI melanoma 87.9% | SK-MEL-28 melanoma 110%
